# According to PubChem BioAssay (NCATS):
# Several values for one entry are separate records, joined by “and”; a condition that tells them apart may be missing. Equal values may be shown once. Inconclusive results are not listed. A call without a number means that no potency is given here. Where a structure was tested more than once in an assay, its records may differ in their call. Activity calls are given as the source filed them. Unless noted, calls come from the whole dose curve.
# Tests used:
# [1] = Primary qHTS for inhibitors of MERS-S pseudo-typed particle cell entry (AID 1479149); conditions: outcome: dose series up to 57.1 µM unless noted; note: nearly all actives have a fitted effect of over 60% in size; note: potency is the fitted concentration of half-maximal effect
# [2] = Primary qHTS for Vero E6 cytotoxicity: counterscreen for inhibitors of SARS-S pseudo-typed particle cell entry (AID 1479150); conditions: outcome: dose series up to 57.1 µM unless noted; note: potency is the fitted concentration of half-maximal effect
# [3] = Cytotoxicity counterscreen for inhibitors of SARS-CoV-2 cell entry (AID 1645845); conditions: outcome: dose series up to 57.1 µM unless noted; note: nearly all actives have a fitted effect of over 50% in size; note: potency is the fitted concentration of half-maximal effect
# How it was run: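 Counterscreen run in the same HEK293-ACE2 line as the pseudotyped-particle entry assay, without particles. Viability after 48 h at 37 C was read as ATP luminescence, scaled between cell-containing and cell-free wells.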
# [4] = Primary qHTS for Huh7 cytotoxicity: counterscreen for inhibitors of MERS-S pseudotyped particle cell entry (AID 1479147); conditions: outcome: dose series up to 57.1 µM unless noted
# [5] = Primary qHTS to identify inhibitors of SARS-CoV-2 cell entry (AID 1645846); conditions: SARS-CoV-2 pseudovirus cell entry assay, luminescence; activity change, negative = inhibition: at 57.1 µM (top of the series) unless noted; note: nearly all actives have a fitted effect of over 45% in size; note: potency is the fitted concentration of half-maximal effect
# How it was run: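 HEK293-ACE2 (Expi293F, stable hACE2), 1500 cells/well, o/n 37C; cpd 23 nL pin, 1 h; MLV-PP w/ SARS-CoV-2-S (Wuhan-Hu-1, Δ19 C-term); 48 h 37C; Bright-Glo luminescence; normalized vs S-PP and bald PP.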
# [6] = Confirmatory qHTS for VERO E6 Cytotoxicity Assay: Counterscreen for SARS-CoV-2 CPE Assay (AID 1508605); note: nearly all actives have a fitted effect of over 60% in size; note: potency is the fitted concentration of half-maximal effect
# [7] = qHTS Assay for Identifying Gametocytocidal Compounds (AID 743244; active = well fitted curve in the direction sought with a large enough effect; note: potency is the fitted concentration of half-maximal effect); conditions: P. falciparum 3D7 stage III-V gametocytes, alamarBlue, 72 h
# How it was run: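 Stage III–V gametocytes of P. falciparum 3D7 were seeded at 20,000 cells/well onto pre-dispensed compounds. After 72 h, 37 °C, 5% CO2, alamarBlue was added for another 24 h.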
# [8] = Confirmatory qHTS to identify inhibitors of SARS-CoV-2 cell entry (AID 1645844); note: potency is the fitted concentration of half-maximal effect; nearly all actives have a fitted effect of over 45% in size
# How it was run: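 HEK293-ACE2, overnight seeding; cpd 1 h, 37C/5% CO2; + SARS-CoV-2-S MLV PP (Wuhan-Hu-1, ΔC19); 48 h; Bright-Glo luminescence. Data normalised to S PP and bald PP wells.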
# [9] = VSVG counterscreen qHTS to identify inhibitors of SARS-CoV-2 cell entry (AID 1645847); note: potency is the fitted concentration of half-maximal effect; nearly all actives have a fitted effect of over 65% in size
# How it was run: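 Expi293F/hACE2 cells, overnight plating; cpd 1 h, 37C/5% CO2; + VSV-G PP (MLV pseudotyping), 48 h; supernatant removed, Bright-Glo luciferase read. Norm: VSV-G PP and bald PP wells.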
# [10] = Confirmatory qHTS for activators (rescue) of SARS-CoV-2 Cytopathic Effect (CPE) (AID 1508606); note: potency is the fitted concentration of half-maximal effect; nearly all actives have a fitted effect of over 70% in size
structure (smiles),measurement,setting,value
CCC1OC(=O)C(C)C(OC2CC(C)(OC)C(O)C(C)O2)C(C)C(OC2OC(C)CC(N(C)C)C2O)C(C)(O)CC(C)C2NC(COCCOC)OC(C2C)C1(C)O (stereo unspecified),Potency,[1],inactive
same,Potency,[2],inactive
same,Potency,[3],inactive
O=C1CSC2(CCN(CCCN3c4ccccc4Sc4ccc(Cl)cc43)CC2)N1,Potency,[4],inactive
same,Potency,[2],inactive
same,Potency,[5],25.1 µM (active)
CS(=O)(=O)NCC1CCC(Nc2nc3c(s2)CCSc2ccccc2-3)CC1 (stereo unspecified),Potency,[6],inactive
CC[C@@H](C(=O)O)[C@@H]1O[C@@H]([C@@H](C)[C@H](O)[C@H](C)C(=O)[C@H](CC)[C@H]2O[C@]3(C=C[C@@H](O)[C@]4(CC[C@@](C)([C@H]5CC[C@](O)(CC)[C@H](C)O5)O4)O3)[C@H](C)C[C@@H]2C)[C@@H](C)C[C@@H]1C,Potency,[7],0.316 µM (active)
same,Potency,[1],0.355 µM (active)
same,Potency,[2],inactive
same,Potency,[5],0.708 µM (active)
C=CC(=O)Nc1cc(Nc2nccc(-c3cn(C)c4ccccc34)n2)c(OC)cc1N(C)CCN(C)C,Potency,[1],31.6 µM (active)
same,Potency,[3],28.2 µM (active)
same,Potency,[5],3.16 µM (active) and 8.91 µM (active)
CCCCCCCC(=O)CC[C@@H]1[C@@H](C/C=C\CCCC(=O)OC(C)C)[C@@H](O)C[C@H]1O,Potency,[4],inactive
same,Potency,[2],inactive
same,Potency,[5],25.1 µM (active)
CCCCCCOc1ccc(C(=N)N(CCCC)CCCC)c2ccccc12,Potency,[2],14.1 µM (active)
same,Potency,[6],10 µM (active)
C[C@H](Oc1cc(-c2cnn(C3CCNCC3)c2)cnc1N)c1c(Cl)ccc(F)c1Cl,Potency,[1],12.6 µM (active)
same,Potency,[2],inactive
same,Potency,[3],inactive
same,Potency,[5],11.2 µM (active)
O=C(OC[C@H]1O[C@@H](OC(=O)c2cc(O)c(O)c(OC(=O)c3cc(O)c(O)c(O)c3)c2)[C@H](OC(=O)c2cc(O)c(O)c(OC(=O)c3cc(O)c(O)c(O)c3)c2)[C@@H](OC(=O)c2cc(O)c(O)c(OC(=O)c3cc(O)c(O)c(O)c3)c2)[C@@H]1OC(=O)c1cc(O)c(O)c(OC(=O)c2cc(O)c(O)c(O)c2)c1)c1cc(O)c(O)c(OC(=O)c2cc(O)c(O)c(O)c2)c1,Potency,[2],inactive
FC(F)(F)C(F)(F)C(F)(F)C(F)(F)C(F)(F)F,Potency,[1],inactive
CCCCCCCCCCCCCC[n+]1ccc(C)cc1,Potency,[4],inactive
same,Potency,[3],5.62 µM (active)
CCCCC(=O)OCC(=O)[C@]1(O)Cc2c(O)c3c(c(O)c2[C@@H](O[C@H]2C[C@H](NC(=O)C(F)(F)F)[C@H](O)[C@H](C)O2)C1)C(=O)c1c(OC)cccc1C3=O,Potency,[7],7.08 µM (active)
same,Potency,[1],14.1 µM (active)
same,Potency,[2],inactive
same,Potency,[8],0.857 µM (active)
same,Potency,[3],inactive
same,Potency,[5],1 µM (active)
same,"activity change, negative = inhibition",[5],-97.5%
same,Potency,[9],0.961 µM (active)
C=C1C(=O)O[C@H]2C3=C(C)CCC[C@]3(C)C(=O)C[C@@H]12,Potency,[6],10 µM (active)
COc1ccc2sc(NC(c3ccc(OC(F)F)cc3)c3ccc4cccnc4c3O)nc2c1 (stereo unspecified),Potency,[6],0.708 µM (active)
NC(=O)c1cccc2cn(-c3ccc(C4CCCNC4)cc3)nc12 (stereo unspecified),Potency,[1],25.1 µM (active)
same,Potency,[2],inactive
CCCN1C[C@@H](NS(=O)(=O)N(CC)CC)C[C@@H]2Cc3c(O)cccc3C[C@H]21,Potency,[2],inactive
CC(C)N1CCN(c2ccc(OC[C@@H]3CO[C@@](Cn4cncn4)(c4ccc(Cl)cc4Cl)O3)cc2)CC1,Potency,[1],inactive
same,Potency,[2],inactive
same,Potency,[3],inactive
Clc1ccc(CCCOCCCN2CCCCC2)cc1,Potency,[2],inactive
same,Potency,[3],inactive
C/C=C(\C)C(=O)OC1C(C)C2(O)C3C=C(C)C(=O)C3CC(CO)=CC2C2C(C)(C)C12OC(C)=O (stereo unspecified),Potency,[6],inactive
COc1ccc(-c2csc(NC(=O)[C@H]3CCCCN3S(=O)(=O)c3ccc(C)cc3)n2)cc1,Potency,[6],inactive
C/C(=C(\CCOC(=O)c1ccccc1)SS/C(CCOC(=O)c1ccccc1)=C(/C)N(C=O)Cc1cnc(C)nc1N)N(C=O)Cc1cnc(C)nc1N,Potency,[1],inactive
same,Potency,[3],inactive
CC1=CC(=C(c2ccc(N)cc2)c2ccc(N)cc2)C=CC1=N,Potency,[1],7.08 µM (active)
same,Potency,[5],5.01 µM (active)
CCN1/C(=C/C=C/C=C/c2sc3ccccc3[n+]2CC)Sc2ccccc21,Potency,[1],11.2 µM (active)
Cc1[nH]c(/C=C2\C(=O)Nc3ccc(F)cc32)c(C)c1C(=O)NCCN1CCCC1,Potency,[2],inactive
same,Potency,[3],inactive
same,"activity change, negative = inhibition",[5],-9.79% [at 27.1 µM]
COc1ccc2c(c1)N(C[C@H](C)CN(C)C)c1ccccc1S2,Potency,[2],inactive
same,Potency,[6],inactive
same,Potency,[10],10 µM (active)
same,Potency,[3],inactive
same,Potency,[5],11.2 µM (active)
Clc1cc(Cl)c(OCC#CI)cc1Cl,Potency,[1],inactive
NC(=O)c1cnc(N[C@@H]2CCCC[C@@H]2N)nc1Nc1cccc(-n2nccn2)c1,Potency,[6],inactive
CC1(C)[C@@H](O[C@H]2O[C@H](C(=O)O)[C@@H](O)[C@H](O)[C@H]2O[C@@H]2O[C@H](C(=O)O)[C@@H](O)[C@H](O)[C@H]2O)CC[C@]2(C)[C@H]3C(=O)C=C4[C@@H]5C[C@@](C)(C(=O)O)CC[C@]5(C)CC[C@@]4(C)[C@]3(C)CC[C@@H]12,Potency,[1],inactive
same,Potency,[2],inactive
same,Potency,[3],inactive
CC(Cc1ccc(O)c(O)c1)C(C)Cc1ccc(O)c(O)c1 (stereo unspecified),Potency,[4],inactive
same,Potency,[2],inactive
same,Potency,[3],inactive
same,Potency,[9],27.1 µM (active)
CCSc1ccc2c(c1)N(CCCN1CCN(C)CC1)c1ccccc1S2,Potency,[2],inactive
CCCCC(=O)O[C@H]1CC[C@H]2[C@@H]3CCc4cc(O)ccc4[C@H]3CC[C@]12C,Potency,[4],inactive
same,Potency,[2],inactive
same,"activity change, negative = inhibition",[5],-64.3%
Cc1cc(/C=C/c2ccc3cc(N(C)C)ccc3[n+]2C)c(C)n1-c1ccccc1,Potency,[1],5.01 µM (active)
same,Potency,[5],1.78 µM (active)
C[C@](C#N)(COc1cc(C#N)ccc1C(F)(F)F)NC(=O)c1ccc(SC(F)(F)F)cc1,Potency,[2],inactive
